# Measurements taken from PubChem BioAssay (NCI).
# Compounds without any hit were thinned out: in the full panel of roughly 83,000, 20% have a hit.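 Results are percent growth after 48 hours of single-concentration exposure. 100 means growth as in untreated cells, lower positive values show inhibition; negative values down to -100 show cell death.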 A number with no mark means an inactive call. Active and inactive are the calls of the source. How the source made its calls: active means growth percent below 10; inactive means the rest.
# System: LOX IMVI melanoma
# Assay: NCI-60 one-dose screen, 48 h (100 = growth as untreated, 0 = no growth, -100 = all killed)
# Conditions: 10 µM unless noted
row,Compound,growth
1,CC(C)n1nc(C#Cc2cccc(O)c2)c2c(N)ncnc21,-92.4% (active)
2,COc1cc2c(=O)n(CCCn3ccnc3)c3c4cc5c(cc4ccc3c2cc1OC)OCO5,-62.4% (active)
3,O=C(/C=C/C12c3ccccc3C(c3ccccc31)C1C(=O)N(c3ccccc3)C(=O)C12)c1ccccc1 (configuration not stated),-81.4% (active)
4,O=C(CC12CC3CC(CC(C3)C1)C2)NCCOCCOCCOCCNC(=O)c1cc2c(o1)C(=O)c1ccccc1C2=O,-52.4% (active)
5,O=C1Nc2ccccc2/C1=N/N=C/c1ccc(OC2OC(CO)C(O)C(O)C2O)cc1 (configuration not stated),101%
6,CC(=[N-])N1CCC[C@@H](Nc2c3ccccc3nc3ccccc23)C1.[Cl][Pt].[NH-]CCC[NH-],27.9%
7,O=C1Nc2ccccc2/C1=N/N=C/c1c[nH]c2ccccc12,68.4%
8,CNC1(C#N)CCN(Cc2ccccc2)CC1,102%
9,COc1cc2c(cc1OC)-c1ccc3cc4c(cc3c1N(CCCn1ccnc1)C2)OCO4,1.62% (active)
10,NC(=O)c1c(NC(=O)c2ccccn2)sc2c1CCC(=O)C2,21.6%
11,NC(N)=N/N=C/c1ccc(Br)cc1,43%
12,CCNCCNc1cc(C2CCCC2)c(C#N)c2nc3ccccc3n12,-79% (active)
13,CS(=O)(=O)c1ccc(-c2[nH]c3ccc(F)cc3c2/C=N/O)cc1,95.3%
14,N=C(N)c1ccc(-c2ccc(-c3ccc(Cl)cc3Cl)o2)cc1,-94.7% (active)
15,CC(=O)C(C(C)=O)c1nc2sc3cc(Cl)ccc3n2c(=N)c1C#N,79.7%
16,Cc1ccc(/C=C(\C#N)n2nnc3cc(Cl)c(Cl)cc32)cc1,-13.4% (active)
17,O=S(=O)(NCCNc1cc(-c2c(-c3cccc(O)c3)nc3sccn23)ccn1)c1ccc(Br)cc1,61.6%
18,COc1ccc(/C(C)=N/NS(=O)(=O)c2ccc(C)cc2)cc1OC,93.1%
19,C=C(Cl)COC(=O)C(C)(C)O,94.8%
20,CCc1c(C(=O)N[C@@H]2c3cc(Cl)ccc3CC[C@@H]2O)[nH]c(C)c1C(C)=O,50.9%
21,COc1cc2nc(Nc3ccc(F)cc3)nc(N)c2cc1OC,101%
22,c1ccc2c(c1)nc(-n1ccnc1)c1nc3ccccc3n12,71%
23,COC(=O)/C(=C\c1ccc(OC)cc1)C(=O)N1c2ccccc2Sc2ccccc21,50.6%
24,CN1CCN(c2ccc(Nc3ncc(Cl)c(NC[C@@H]4CCCO4)n3)cc2)CC1,8.91% (active)
25,O=C(NC1CCOCC1)c1ccc2c(c1)CN(c1ncc(Cc3cccc(-n4cccn4)c3)s1)CC2,63.8%
26,[2H]c1nc(Nc2ncc(F)c(-c3cc(F)c4nc(C)n(C(C)C)c4c3)n2)c([2H])c([2H])c1CN1CCN(C([2H])([2H])C([2H])([2H])[2H])CC1,39.1%
27,COc1ccc(C2CC(c3cnccn3)=NN2)cc1OC (configuration not stated),104%
